PubChem BioAssay AID488969 (Vanderbilt High Throughput Screening Facility, 2010)
Values joined by “and” are separate entries in the source; they are usually repeats but may differ in a detail not shown here. Identical values can stand only once. Whole data set: some 110,000 compounds, median “z-score” near -0.1, cut for the highest 2% near 2. The sample as a whole holds a higher share of the highest values than the screen did. Active and inactive are the calls of the source.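 The calls were made as follows: active = z-score in the third read window above 3 or below -3; inactive = the rest.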

These compounds were tested against Metabotropic glutamate receptor 8 (Rattus norvegicus) (UniProt P70579) (assay: mGluR8 Gi/Go-coupled signaling modulation – cell-based, rat, thallium flux, HTS, primary screen (AID 488969)). Details: HEK293 rat mGluR8, GIRK (G protein-gated inwardly rectifying potassium channel) thallium flux, FluoZin2; at 10 µM; stronger effect = higher value; submaximal glutamate (EC20) added with thallium.
Sequence of Metabotropic glutamate receptor 8 (Rattus norvegicus) (P70579 whole entry, looked up): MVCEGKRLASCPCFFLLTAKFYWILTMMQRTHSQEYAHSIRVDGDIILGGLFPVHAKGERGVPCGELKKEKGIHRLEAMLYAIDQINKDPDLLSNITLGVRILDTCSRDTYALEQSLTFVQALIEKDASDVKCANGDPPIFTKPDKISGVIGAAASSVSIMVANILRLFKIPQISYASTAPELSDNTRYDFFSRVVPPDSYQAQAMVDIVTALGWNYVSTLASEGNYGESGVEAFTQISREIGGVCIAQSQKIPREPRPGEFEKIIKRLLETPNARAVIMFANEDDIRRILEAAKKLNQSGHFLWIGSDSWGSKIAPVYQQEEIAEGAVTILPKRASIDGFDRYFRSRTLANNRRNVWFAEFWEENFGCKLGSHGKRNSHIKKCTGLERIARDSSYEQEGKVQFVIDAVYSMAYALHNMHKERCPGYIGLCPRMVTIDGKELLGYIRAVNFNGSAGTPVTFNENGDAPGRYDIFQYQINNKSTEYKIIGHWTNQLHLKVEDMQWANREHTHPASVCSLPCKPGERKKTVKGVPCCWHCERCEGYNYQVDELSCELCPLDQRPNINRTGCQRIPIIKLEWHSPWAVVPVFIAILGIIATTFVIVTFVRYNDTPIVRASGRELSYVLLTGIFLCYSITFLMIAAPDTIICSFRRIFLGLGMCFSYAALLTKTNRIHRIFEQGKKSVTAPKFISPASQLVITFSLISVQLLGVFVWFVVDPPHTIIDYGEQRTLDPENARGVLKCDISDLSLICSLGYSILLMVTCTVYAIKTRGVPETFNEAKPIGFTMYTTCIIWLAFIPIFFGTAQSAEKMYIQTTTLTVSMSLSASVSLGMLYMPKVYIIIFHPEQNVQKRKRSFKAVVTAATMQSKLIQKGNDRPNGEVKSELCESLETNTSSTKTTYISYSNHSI
Compound `N#CC1(P(=O)(c2ccccc2)c2ccccc2)CC1` has a z-score of -0.0596. In the case of `CCOC(=O)Cc1csc(NC(=S)NC(=O)C(C)(C)C)n1`, the z-score was 1.73. `CC(C)(C)C(=O)/C=c1\[nH]c(=O)/c(=C\c2ccc(F)cc2)s1` was tested, and the z-score was 5.06 (active). `Cc1ccc(Nc2nc3nonc3nc2N(C)C)cc1` was tested, and the z-score was -0.0276. For `CN(C)/C=C/C(=O)/C=C/c1cn(-c2ncc(C(F)(F)F)cc2Cl)c2ccccc12`, the z-score was 5.57 (active). Compound `O=C(NC(=S)Nc1ccccn1)c1ccc([N+](=O)[O-])cc1` has a z-score of 0.166. In the case of `O=C(NCC(=O)N(Cc1ccco1)C(C(=O)NC1CCCCC1)c1cccnc1)c1ccco1` (stereo unspecified), the z-score was 0.556. With `Cc1nc2ccccc2cc1C(=O)O` the z-score was 0.0939. In the case of `O=C1CC(N2CCN(c3nc4ccccc4s3)CC2)C(=O)N1c1ccc(F)cc1` (stereo unspecified), the z-score was 7.65 (active). For `COc1ccc(/C=N\NC(=S)SCN2C(=O)C3CCC(C)(C2=O)C3(C)C)cc1` (stereo unspecified), the z-score was 9.12 (active). Compound `Cc1cc2ccccc2n2c(SCC(=O)N3CCc4ccccc4C3)nnc12` has a z-score of 0.115. In the case of `COc1ccc(C2c3ccc4ccccc4c3Oc3ncn(CCN4CCOCC4)c(=N)c32)cc1` (stereo unspecified), the z-score was 4.1 (active). `CCC(=O)c1c[nH]c(C(=O)NCCCN2CCOCC2)c1` showed a z-score of -0.121. `N#Cc1c(-c2ccncc2)c2c([nH]c1=S)CCCC2` was tested, and the z-score was -0.164. In the case of `O=C(CCC(=O)c1cccs1)Nc1ccc(F)c(F)c1F`, the z-score was 0.32. In the case of `FC(F)(F)c1cnc2c(c1)Nc1ccccc1S2`, the z-score was 0.635. In the case of `COc1ccc(-c2csc(Nc3cccnc3)n2)cc1OC`, the z-score was -0.0895. Compound `Cc1c(Cl)cccc1-c1ccc(/C=N/n2cnnc2)o1` has a z-score of -0.29. In the case of `CCCCN1C(=O)c2ccccc2C1C(=O)NC1CCCC1` (stereo unspecified), the z-score was 3.2 (active). In the case of `COc1ccccc1C(=O)NNC(=S)NC(=O)c1ccco1`, the z-score was 1.4. `CC(CNCC1CCCO1)COc1cccc2ccccc12` (stereo unspecified) was tested, and the z-score was 0.285. Compound `Cc1cccc(NC(=S)/N=C(\N)Nc2nc(C)c3ccc(C)cc3n2)c1` has a z-score of -0.215. In the case of `Fc1ccc2nc(-c3ccccc3)nc(SCc3nnc(-c4ccccc4)o3)c2c1`, the z-score was 14.3 (active). `O=C(O)CN=C(NS(=O)(=O)c1ccc(Cl)cc1)c1ccccc1` was tested, and the z-score was 0.274. For `N#CCCN(Cc1ccccc1)C(=S)NC(=O)c1ccccc1`, the z-score was 2.39. For `CCN(CC)S(=O)(=O)c1ccc(NC(=O)Cn2cnc3ccccc3c2=O)cc1`, the z-score was -0.403. For `CCCCn1nc(-c2ccccc2)c2nc3ccccc3nc21`, the z-score was -0.013. `O=C(Nc1ccc2c3c(cccc13)CC2)c1ccco1` showed a z-score of 0.0277. Work on `COc1ccc(N2CCN(C(=O)CN(c3ccccc3)S(=O)(=O)c3ccc(OC)cc3)CC2)cc1` yielded a z-score of -0.0102. `COCCN(C(=O)Nc1ccccc1)c1ccccc1` showed a z-score of -0.157. Work on `COc1ccc(CCn2nnnc2C(c2ccc(C)cc2)N2CCN(C)CC2)cc1OC` (stereo unspecified) yielded a z-score of 0.0408. With `Cc1cnc(NC(=O)COc2ccccc2Cl)s1` the z-score was 3.06 (active). `Cc1c(N=C2SCC(=O)N2/N=C/c2ccccc2)c(=O)n(-c2ccccc2)n1C` gave a z-score of -0.023. `CC12CCC(C(=O)N(CSC(=S)N/N=C\c3ccccc3O)C1=O)C2(C)C` (stereo unspecified) was tested, and the z-score was 5.76 (active). Compound `CCCCn1c(SCC(=O)NC(C)CC)nc2ccc(N3CCOCC3)cc2c1=O` (stereo unspecified) has a z-score of 0.126. `CCC(CC)NC(=O)/C=C/c1ccccc1Cl` showed a z-score of -0.178. `Cc1cc(C)c2nc(NC(=O)c3cccc(S(=O)(=O)N4CCc5ccccc54)c3)sc2c1` showed a z-score of -0.315. `COc1ccc(CN2C(=O)c3ccccc3C(/C=N\OCc3ccc(F)cc3)C2=O)cc1` (stereo unspecified) was tested, and the z-score was 0.722. `O=C(Nc1ccc2oc(-c3cccnc3)nc2c1)c1ccco1` showed a z-score of -0.851. In the case of `CC(=O)N1CCCc2cc(S(=O)(=O)N(C)Cc3ccccc3)ccc21`, the z-score was 0.884. `C=CCn1c(SCc2c(F)c(F)c(F)c(F)c2F)nc(O)cc1=O` was tested, and the z-score was -0.151. With `Cc1ccc(S(=O)(=O)N2CC(O)CC2C(=O)Nc2ccc3c(c2)CCC3)cc1` (stereo unspecified) the z-score was 2.07. `CCCOC(=O)c1ccc(NC(=O)c2ccc(Br)o2)cc1` showed a z-score of -0.692. In the case of `COc1ccc(-c2nnc(NC(=O)c3ccc(S(=O)(=O)N4COCC4(C)C)cc3)o2)cc1`, the z-score was 1.22. With `CCN1CCCC1CNC(=O)C1CCN(Cc2nc(-c3cccc(Br)c3)oc2C)CC1` (stereo unspecified) the z-score was 4.3 (active). `N#Cc1c(NC(=O)CSc2nc(-c3ccccc3)cc(C(F)(F)F)n2)sc2c1CCC2` gave a z-score of 0.0217. In the case of `Cc1ccc(-c2n[nH]c(=S)n2Cc2ccccc2)cc1`, the z-score was -0.277. With `CC(C)(C)C(=O)NC(=S)N1CCOCC1` the z-score was -0.0566. `O=c1[nH]c(-c2cccnc2)nc2ccccc12` was tested, and the z-score was -0.073. With `CCN(CC)c1ccc(C(=O)NC(=S)N2CCN(Cc3ccc4c(c3)OCO4)CC2)cc1` the z-score was 10 (active). For `COc1ccc(CN2C(=O)c3ccccc3C(/C=N/OCc3ccc(Cl)cc3)C2=O)cc1` (stereo unspecified), the z-score was 0.378. Work on `COc1ccc(CCN2C(=O)C(Oc3ccccc3C)C2c2ccc3c(c2)OCO3)cc1` (stereo unspecified) yielded a z-score of -0.223. `C/C(N)=C(/C#N)C(=O)CN1CCCCC1` gave a z-score of 0.678. With `Cc1ccc(NC(=S)Nc2ccc(Cl)c(Cl)c2)c(OC(F)F)c1` the z-score was 5.16 (active). For `CC(C)(C)Nc1nc(Cl)nc(NC(C)(C)C)n1`, the z-score was -0.0263. `O=C(NNc1nc(-c2ccccc2)cs1)c1ccccc1` showed a z-score of -1.53. `COc1ccccc1NC(=S)N(CCc1c(C)[nH]c2ccccc12)Cc1cccs1` showed a z-score of 0.381. `Cc1nn(C)cc1C1Nc2ccccc2C(=O)N1O` (stereo unspecified) was tested, and the z-score was -0.121. In the case of `CCCCN1C2=C(C(=O)CCC2)C(c2ccc(Cl)c(Cl)c2)C2=C1c1ccccc1C2=O` (stereo unspecified), the z-score was -0.878. `Cc1ccc(C2NC(c3ccc(C)cc3)C(C)C(=NO)C2C)cc1` (stereo unspecified) gave a z-score of -0.376. In the case of `CC1CCCN(c2nc3ccccc3nc2C(C#N)S(=O)(=O)c2cccs2)C1` (stereo unspecified), the z-score was -1.84. Work on `C/C=C(\C)c1nnc(NC(=O)c2ccco2)s1` yielded a z-score of -0.358. `O=c1c2ccccc2nc(-c2ccc(Cl)cc2)n1C1CCS(=O)(=O)C1` (stereo unspecified) showed a z-score of -0.341. `CCC(=O)N1CCN(c2nc3ccccc3s2)CC1` showed a z-score of -0.0557. Work on `C[N+](C)(C)CCNC(=O)c1c(O)c2c([nH]c1=O)CCCC2` yielded a z-score of 0.798. `CC(=O)c1c(C)[nH]c(C(=O)COc2ccc(C#N)cc2)c1C` gave a z-score of -0.0197. `COc1ccccc1NC(=O)C(=O)NNC(=O)c1ccco1` was tested, and the z-score was 2.81. For `O=C(NC1CCCCC1)C(c1ccc(O)cc1)N(CC1CCCO1)C(=O)C1COc2ccccc2O1` (stereo unspecified), the z-score was 0.338. `CCOC(=O)c1c(CN2CCN(Cc3ccccc3)CC2)n(C)c2cc(Br)c(OC)cc12` was tested, and the z-score was 0.132. `CCOC(=O)c1ccc(NC(=O)c2ccccc2[N+](=O)[O-])cc1` showed a z-score of -0.169. With `N#C/C(=C\c1ccco1)C(=O)NCC1CCCO1` (stereo unspecified) the z-score was -0.0138. In the case of `CCC(Cc1ccccc1)NC(=O)C1CCC(CNc2c(N3CCCC3)c(=O)c2=O)CC1` (stereo unspecified), the z-score was 0.312. In the case of `O=C(CCCN1C(=O)c2ccccc2C1=O)OC1CSCC1NC(=O)c1ccccc1` (stereo unspecified), the z-score was -0.17. Work on `COc1ccc(C2/C(=C(\O)c3ccc(OC)c(Cl)c3)C(=O)C(=O)N2CCN(C)C)cc1` (stereo unspecified) yielded a z-score of -0.505. In the case of `c1coc(Cn2c(SCc3nc4ccccc4[nH]3)nnc2-c2cccs2)c1`, the z-score was -0.59. In the case of `COc1ccc(Oc2nc(C(F)(F)F)nc3ccccc23)cc1`, the z-score was -0.576. `C=COCCNC(=O)Nc1ccc(Cl)c(Cl)c1` was tested, and the z-score was 3.37 (active). For `CCOC(=O)c1c(C)oc2ccc(OCC(=O)C(C)(C)C)cc12`, the z-score was -1.03. Compound `C=C1c2cc(C)ccc2NC(=O)N1c1ccc(C)cc1` has a z-score of -0.68. `CC(OC(=O)CN(C)S(=O)(=O)c1ccc(Cl)cc1)C(=O)Nc1ncc(Cl)cc1Cl` (stereo unspecified) showed a z-score of -0.285. For `O=C(O)c1ccccc1C(=O)Nc1n[nH]c(=S)s1`, the z-score was -0.153. `CN(Cc1ccccc1)c1ccc(N2C(=O)CCCC2=O)cc1[N+](=O)[O-]` showed a z-score of -0.202. `COc1cccc(C2=NOC(C(=O)Nc3ccccc3SC)C2)c1` (stereo unspecified) showed a z-score of -0.115. Compound `S=c1[nH]nc(-c2ccccn2)n1/N=C/c1ccccc1` has a z-score of -0.194. `Clc1ccc(/C=N/Nc2nc(Cl)nc3ccccc23)cc1` gave a z-score of 2.24. For `CN(CCC#N)C(=O)Cn1nc(Cc2ccncc2)c2ccccc2c1=O`, the z-score was 1.89. `CC(C)c1ccc(OCC(=O)Nc2ccc(OC(F)(F)F)cc2)cc1` showed a z-score of -0.173. For `O=c1c2c3c(sc2nc2n1CCCCC2)CCCCC3`, the z-score was 8.38 (active). `Cc1cc(C)c(NC(=O)C2CCCCN2C)c(C)c1` (stereo unspecified) was tested, and the z-score was -0.0533. `O=C(COC(=O)c1ccccc1C(=O)c1ccccc1)NCCc1ccc(Cl)cc1Cl` was tested, and the z-score was -0.0656. `Cc1nc(NC(C)C(=O)O)c2nc(C)oc2n1` (stereo unspecified) was tested, and the z-score was -0.0905. With `O=c1oc2ccccc2cc1-c1csc(Nc2nc3c(F)cccc3s2)n1` the z-score was 0.848. Work on `CC(=O)OC1COC(n2ccc3cc([N+](=O)[O-])ccc32)C(OC(C)=O)C1OC(C)=O` (stereo unspecified) yielded a z-score of 0.0746. With `O=C(O)CC(=O)NC12CC3CC(CC(C3)C1)C2` the z-score was -0.251 and -0.244. With `CC1=C(C)CC(C(=O)Nc2cccc(Cl)c2)C(C(=O)O)C1` (stereo unspecified) the z-score was -0.289. Compound `COc1ccc(C2Nc3ccccc3C(=O)N2Cc2ccco2)cc1COc1ccc(F)cc1` (stereo unspecified) has a z-score of -0.406. For `Cc1occc1C(=O)N/N=C/c1cccs1`, the z-score was 0.00925. In the case of `CCCCNC(=S)NNC(=O)c1csc(C(C)C)c1`, the z-score was 0.133. `COc1ccc2c(=O)c3c(=O)n(Cc4ccco4)c(-c4ccco4)nc3oc2c1` gave a z-score of -0.397. With `OCCN=c1cc(-c2ccccc2)oc2ccc(Cl)cc12` the z-score was 0.389. Compound `Cc1ccc(/C=C/C(=O)C2C(=O)c3ccccc3C2=O)cc1` has a z-score of 0.871. `CCN(CC)c1ccc(C(=O)O)cc1` was tested, and the z-score was -0.133. `O=C(c1cn(-c2ccccc2)nc1-c1cccs1)N(CCO)Cc1ccccc1` gave a z-score of -0.178. For `C=CCNC(=O)c1ccc(-c2nc(-c3ccccc3)cs2)cc1`, the z-score was 0.133. `Cc1csc2nc(CNS(=O)(=O)N(C)C)cn12` showed a z-score of -0.402. `CCNC(=S)NNC(=O)c1ccccc1Cl` showed a z-score of -0.211. For `COC(=O)c1ccc(Cl)c(NC(=O)CN2CCN(C)CC2)c1`, the z-score was 4.17 (active). With `Cc1ccc(C(=O)CSc2nc3ccccc3c(=O)n2-c2ccccc2)s1` the z-score was 0.061. For `Cc1ccc(C2c3c(oc4ccc(Cl)cc4c3=O)C(=O)N2CCCN2CCOCC2)o1` (stereo unspecified), the z-score was 3.95 (active). `CCOc1ccccc1C(=O)N(Cc1ccccc1)Cc1cc2cc3c(cc2[nH]c1=O)OCCO3` gave a z-score of 0.283. Work on `Cc1cccc(-n2nc3c([n+]2[O-])CCc2nonc2-3)c1C` yielded a z-score of -0.912. For `Cc1ccccc1NC(=S)NNc1ncc(C(F)(F)F)cc1Cl`, the z-score was 0.522. With `COC(=O)CN(c1nc(C)cc(OC)n1)S(=O)(=O)c1ccccc1` the z-score was -0.5. Compound `CC12CCC(C(=O)N(c3ccccc3Cl)C1=O)C2(C)C` (stereo unspecified) has a z-score of 0.208. `CCOc1ccc(C(=O)C(c2ccccc2)N2CCOCC2)cc1` (stereo unspecified) was tested, and the z-score was -0.418. Work on `CC(=O)c1cnn(-c2cc(Oc3cccc(C)c3)ncn2)c1C` yielded a z-score of 2.24.
